BH1578 lux ind – induces V. cholerae light production without autoinducers; V. cholerae BH1578 lux reporter, luminescence, 6 h; activation, % at 18.7 µM; 0.16% of 350,000 active; AID 588436; in the data active means activation mostly above about 9.7%, no sharp cut-off; inconclusive means no clear call, values can overlap the other calls; inactive means mostly below about 3.7%
BJeLR lethal – BJeLR cell viability loss | AID 1554 | 0.17% of 300,000 active | inhibition, % (test concentration not listed) | BJeLR (HRASV12) viability, CellTiter-Glo ATP luminescence, 48 h; in the data active means inhibition above about 50%; inconclusive means no clear call, values can overlap the other calls
BoNT-F LC inh – blocks Botulinum neurotoxin F light chain protease. Multiplex microsphere protease cleavage assay, flow cytometry. inhibition, % at 10 µM. 0.22% of 360,000 active; in the data active means inhibition above about 35%, passing the limit was not always enough; inconclusive means no clear call, values can overlap the other calls; further: plate controls were buffer without enzyme for full effect and enzyme alone for no effect
BoNT-A LC inh2 – inhibitors of Botulinum neurotoxin A light chain protease; multiplex microsphere protease substrate cleavage, flow cytometry; inhibition, % at 10 µM; 0.17% of 360,000 active; further: plate controls were buffer without enzyme for full effect and enzyme alone for no effect
Anthrax LF inh2 – blocks Bacillus anthracis lethal factor protease. 0.12% of 360,000 active. inhibition, % at 10 µM. P15917. multiplex microsphere protease cleavage assay, LF; further: plate controls were buffer without enzyme for full effect and enzyme alone for no effect
Bead autofluor – compound fluorescence in toxin protease inhibitor counterscreen. compound autofluorescence counterscreen, microsphere flow cytometry; active compounds read high. fluorescence intensity (test concentration not listed). 3.1% of 360,000 active. AID 624483; in the data active means fluorescence intensity above about 16000; inconclusive means no clear call, values can overlap the other calls
The depositor's hits bear a star; i = inactive; ? = inconclusive; / = no result given. Sampled rows, rich in hits. Any-hit rate of the full collection: about 3.7%. Unless noted, no stated cut-off is given here; in the data, active means inhibition above about 30%; inconclusive means no clear call, values can overlap the other calls; inactive means below that.

SMILES	BH1578 lux ind	BJeLR lethal	BoNT-F LC inh	BoNT-A LC inh2	Anthrax LF inh2	Bead autofluor
Cc1ccc(C(=O)C(OC(=O)CN2C(=O)c3ccccc3C2=O)c2ccccc2)cc1C (stereo not given)	i	12	1	1	-1	22707*
COc1ccc(NC(=O)c2ccc(-n3cccn3)nc2)cc1	i	14	6	2	-2	22260*
CCN(CCO)c1cc(Cl)nc(SC)n1	-4	14	-7	-4	-2	24730*
CC(C)C[C@H]1CNC(=O)C(=O)N1C[C@@H]1CCCN1C[C@H](Cc1ccc(O)cc1)N1C[C@H](Cc2ccccc2)N(CC2CCCCC2)C(=O)C1=O	/	/	-2	0	0	5728
CCC(=NC1CC1)c1c(O)n(C2CCCCC2)c(=O)[nH]c1=O	0	-10	2	-2	-4	9885
COc1ccccc1N1CCN(CC(=O)Nc2ccc(Cl)c(C(F)(F)F)c2)CC1	i	-1	-7	-2	-6	16616*
CN(C)c1nc(Oc2ccc(=O)n(-c3ccccc3)n2)nc(N2CCOCC2)n1	i	4	0	?	0	21946*
O=C(CN1C(=O)COc2ccccc21)NCCCN1CCN(c2ccccc2F)CC1	i	10	3	2	-3	4068
CCN1C(=O)CSc2ccc(C(=O)NC3CCCCC3)cc21	1	-7	-1	0	-2	20222*
Cc1cccn2c(=O)c3cc(C(=O)NCc4ccco4)c(=N)n(C(C)C)c3nc12	-4	5	-3	2	2	16268*
COCOCCn1cc(CN2CCS(=O)(=O)N(Cc3ccc(-c4ccc(Cl)c(Cl)c4)cc3)C(C(C)C)C2=O)nn1 (stereo not given)	-1	/	-1	0	-6	2807
COC(=O)c1ccccc1NC(=O)CN1CCC(NC(=O)c2ccccc2C)CC1	2	6	-4	0	1	16191*
CC(NC(=O)c1ccco1)C(=O)OCc1cccc(C(F)(F)F)c1 (stereo not given)	0	/	7	-2	-4	?
CCN(CC)CCN1C(=O)C(=O)/C(=C(/O)c2c(C)[nH]c(C(=O)OC)c2C)C1c1cccc(OC)c1 (stereo not given)	-6	-2	-4	-4	-4	18213*
CCOC(=O)c1nnn(-c2nonc2N)c1CSc1ccc(C)cc1	-1	-2	-18	-1	-2	4636
COCCNC(=O)c1cc(-c2cccnc2)nc2ccc(Br)cc12	i	-5	1	1	-1	23362*
CN1OC[C@@H]2CN[C@H](c3ccc(-c4cc5ccccc5o4)cc3)C[C@@H]21	i	/	-11	0	-1	3915
COc1ccc(OC)c(CN2CCN(C(=O)CNC(=O)c3ccc(C(C)(C)C)cc3)CC2)c1	-1	/	-5	0	0	4043
CCC(C)(C)n1nnnc1C(C(C)C)N(Cc1cccnc1)Cc1ccco1 (stereo not given)	i	4	0	0	-8	3446
O=C1OCC/C1=C1/NCCNC1=O	-1	/	6	0	2	3780
Cc1cccc(C)c1NC(=O)CN(Cc1ccccc1)Cc1ccccc1	/	/	4	0	9	4462
CCOc1ccc(C(=O)Nc2cnn(Cc3ccc(Cl)c(Cl)c3)c2)cc1	0	4	-1	1	-1	16229*
CCC(=O)N1CCCC(C)(C(=O)Nc2ccc3oc(CC)nc3c2)C1 (stereo not given)	0	/	-1	0	-2	3350
O=C1C=C(N(CCO)CCO)C2(CCCCC2)O1	i	-3	-7	?	-8	22987*
COCCn1c(SCc2csc(-c3ccccc3)n2)nc2ccccc21	i	4	-6	?	-1	22786*
SMILES	BH1578 lux ind	BJeLR lethal	BoNT-F LC inh	BoNT-A LC inh2	Anthrax LF inh2	Bead autofluor
Cc1ccccc1NC(=O)c1ccc(C)c(S(=O)(=O)Nc2ccccn2)c1	0	-1	16	11	-18	18024*
OC(CSc1nnnn1-c1ccccc1)Cn1c2ccccc2c2ccccc21 (stereo not given)	/	/	1	0	-6	4461
O=C(c1ccco1)N1CCN(C2CC(=O)N(c3ccc4c(c3)OCO4)C2=O)CC1 (stereo not given)	i	-11	-1	0	-2	22383*
CCOC(=O)[C@]12CCC=C1N(Cc1ccccc1)C(=O)[C@H](CC(=O)N1CCOCC1)C2	/	/	6	0	7	5621
Clc1ccc(N2O[C@H]3C=C[C@@H]2C3)nc1	/	/	6	1	1	5431
CC1(C)N(OCc2ccccc2)C(=O)C(=O)N(OCc2ccccc2)C1(C)C	-2	6	8	?	-13	20720*
CCOC(=O)/C(=N\Nc1cccc(C(F)(F)F)c1)N(CCOC)CCOC	-2	-5	-8	?	0	22213*
O=S(=O)(N=S(N1CCCCC1)N1CCCCC1)c1ccccc1	2	/	2	?	1	19826*
CCOC(=O)C1(C)CCCCCN1C(=O)/C=C/c1ccccc1 (stereo not given)	i	/	1	0	-2	3867
c1ccc(CSc2nnc(-c3cccs3)n2Cc2ccco2)cc1	2	3	-7	-5	-1	20965*
O=C(Nc1ccon1)c1ccc(Cl)s1	0	-23	-3	?	2	17115*
CCOc1ccc(C2c3cc(OC)c(OC)cc3CC(=O)N2c2ccccc2)cc1 (stereo not given)	-2	7	7	5	-1	20080*
Cn1c(=O)cc(OCCCC(=O)NCCN2CCN(c3ccccc3F)CC2)c2ccccc21	-1	0	-13	0	-3	5817
CCN1CCN(CC(=O)N2c3ccccc3CC2C)CC1 (stereo not given)	0	7	-4	-3	0	24267*
CN(C)C(=O)CSc1nnc(Cc2ccccc2)n1Cc1ccco1	3	5	2	1	0	8265
CCCc1nc2c3ccccc3ccn2c1Cc1ccc(OC)cc1C	/	/	?	?	?	7044
O=C(N/N=C/c1ccncc1)c1ccncc1	i	/	-8	0	-3	2837
NC(=O)C1CCN(c2nc(C3CC3)nc3c2nnn3Cc2ccccc2Cl)CC1	i	5	-5	?	-3	25043*
CSc1ccc(CNC(=O)C2CCC(=O)N(CCc3ccc(Cl)cc3)C2)cc1 (stereo not given)	0	/	0	0	-3	4236
CN1CCCC1CN1CCCC1 (stereo not given)	/	/	-21	-1	-15	6209
COc1ccc2c(c1)CCO[C@]21O[C@H](CCO)C[C@H](O)[C@H]1O	i	/	-2	0	-7	3006
CC(C)(C)OC(=O)N1CC(O)CC1C(=O)OCC(=O)c1ccc(Cl)cc1 (stereo not given)	5	-13	8	7	-4	20684*
